Compound activity deposited in PubChem by National Center for Advancing Translational Sciences (NCATS).
ASM inhibitor – inhibitors of human secretory acid sphingomyelinase | P17405 | Potency, µM (highest dose often 57.5 µM), inactives show at the highest dose activity change, negative = inhibition, most hits filed as inhibitors | 340,000 tested, 0.006% active | placental ASM, HMU-PC fluorogenic substrate, 60 min; also: potency is read from the fitted curve at half-maximal effect
Target sequence (P17405 47-631 limits assumed): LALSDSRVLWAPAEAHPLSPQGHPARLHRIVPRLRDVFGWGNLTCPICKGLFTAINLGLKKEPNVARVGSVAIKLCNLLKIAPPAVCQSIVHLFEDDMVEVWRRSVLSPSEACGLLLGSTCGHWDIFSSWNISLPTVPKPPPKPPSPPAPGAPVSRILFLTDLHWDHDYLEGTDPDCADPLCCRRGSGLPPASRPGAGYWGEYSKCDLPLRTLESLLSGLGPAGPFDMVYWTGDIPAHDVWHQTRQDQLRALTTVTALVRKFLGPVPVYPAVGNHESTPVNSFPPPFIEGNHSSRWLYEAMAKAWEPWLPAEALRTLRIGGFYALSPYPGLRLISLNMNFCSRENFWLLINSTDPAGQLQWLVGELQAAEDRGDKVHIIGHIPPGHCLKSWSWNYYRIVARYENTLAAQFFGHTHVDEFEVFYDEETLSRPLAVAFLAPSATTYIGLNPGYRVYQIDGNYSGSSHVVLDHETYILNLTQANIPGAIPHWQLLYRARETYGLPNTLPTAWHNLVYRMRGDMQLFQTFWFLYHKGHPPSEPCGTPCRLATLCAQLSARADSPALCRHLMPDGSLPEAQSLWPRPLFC
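qHTS format. ASM enzyme prepared from human placenta hydrolyses the fluorogenic substrate HMU-PC0 (9 uM final) over 60 min at 37 °C after a 10 min compound preincubation.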
DT40 TDP1 CPT – growth inhibition of DT40 Tdp1-/-;hTDP1 cells with camptothecin (screen for TDP1 inhibitors); AID 686979; 420,000 tested, 12% active; chicken DT40 Tdp1-/-;hTDP1 cells + 20 nM CPT, ATP luminescence, 48 h; Potency, µM (top dose mostly 46.2 µM), inactives show top-dose activity change, negative = growth inhibition, actives largely listed as inhibitors; also: potency is read from the fitted curve at half-maximal effect; % is scaled to controls: 0 for no effect and ±100 for the full control effect; nearly all actives have a fitted effect of over 55% in size
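Chicken DT40 Tdp1-/- cells stably complemented with human TDP1 were seeded at 400 cells/well in medium containing 20 nM camptothecin, exposed to pin-transferred compounds, and grown at 37 °C for at least 48 hr. Viability was read as ATP luminescence.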
DT40 TDP1 no CPT – qHTS for Inhibitors of human tyrosyl-DNA phosphodiesterase 1 (TDP1): qHTS in cells in absence of CPT; DT40 Tdp1-/- hTDP1 cells, no CPT, ATP luminescence, 48 h; Potency, µM (series often up to 46.2 µM), for inactives: at the top dose activity change, negative = growth inhibition, most hits filed as inhibitors; 420,000 tested, 15% active; also: potency is read from the fitted curve at half-maximal effect; % is scaled to controls: 0 for no effect and ±100 for the full control effect; nearly all actives have a fitted effect of over 55% in size
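Luminescent ATP content (CellTiter-Glo) served as the growth readout. Knockout chicken DT40 cells expressing human TDP1 were exposed to compounds without camptothecin for a minimum 48 hr at 37 °C.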
TGFb SMAD3 inh – inhibitors of TGF-b signaling | HepG2 CAGA-GFP TGF-b/SMAD3 reporter, GFP fluorescence, 18 h; TGF-beta stimulated, 500 pg/mL final | Potency, µM (series often up to 46.1 µM), inactives show at the highest dose activity, negative = inhibition, usual class: inhibitors | 410,000 tested, 1.2% active | AID 588855; also: potency is read from the fitted curve at half-maximal effect; % is scaled to controls: 0 for no effect and ±100 for the full control effect; nearly all actives have a fitted effect of over 65% in size
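First, reporter cells (HEPG2 CAGA-GFP) rested 2 h at 37 degrees C. Next, compounds were pinned in and TGF-beta added to 500 pg/mL final. After 18 h, GFP was imaged per cell and summed per well.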
IL1B secr inh – inhibitors of inflammasome signaling (IL-1 beta secretion); THP-1 LPS/ATP IL-1B secretion, AlphaLISA, 16 h; active compounds read low; activity change, % at 57.5 µM; 360,000 tested, 4.7% active; AID 743279; in the data active = activity change below about -50%; inconclusive = mostly about -30% to -49%; also: % is scaled to controls: 0 for no effect and ±100 for the full control effect
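Secreted IL-1B measured by AlphaLISA bead assay after 16 h compound exposure of THP-1 cells; compounds (final up to 57.5 uM) added 1 h before LPS (250 ng/mL) and ATP (1.25 mM) stimulation; lower signal means less secretion.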
HepG2 tox – HepG2 cytotoxicity, counter-screen for TGF-b inhibitors; HepG2 CAGA-GFP viability, ATP luminescence, 18 h; Potency, µM (highest dose often 46.1 µM), inactives show at the highest dose activity change, negative = cytotoxicity, actives largely listed as cytotoxic; 410,000 tested, 0.76% active; also: potency is read from the fitted curve at half-maximal effect
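HepG2 CAGA-GFP cells (1000/well, DMEM with 1% FBS) received compound, then TGF-beta at 500 pg/mL final, and were incubated 18 hours at 37 degrees C. Viability was read by CellTiter-Glo luminescence. Media-only wells were set as complete cell-killing and DMSO as no toxicity.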
Numbers without * were called inactive; u = inconclusive; x = no result given; [ ] = another dose, or the depositor's remark. Only some compounds are listed: those with a hit (about 19% of all), similar ones and a draw of the others. Unless noted, calls follow the shape of the dose curve; as a rule, active = well fitted curve in the direction sought with a large enough effect; inconclusive = small, poorly fitted or top-dose-only effect, or another doubt; inactive = no such curve, though single readings can be large; an effect the other way counts as inactive or inconclusive.

SMILES	ASM inhibitor	DT40 TDP1 CPT	DT40 TDP1 no CPT	TGFb SMAD3 inh	IL1B secr inh	HepG2 tox
COc1ccc(-c2ccc(OC)cc2)cc1	5%	6%	1%	2%	-11	-4%
CCCCn1c(=O)c2oc3ccccc3c2n(CC(=O)Nc2cccc(Cl)c2)c1=O	x	-29%	-19%	u	x	1%
CN1CCN(CCNC(=O)Cn2c(=O)c3cccn3c3ccc(F)cc32)CC1	1%	-15%	-11%	9%	-14	2%
CC1CCN(C(=O)CSc2nc3ccccc3s2)CC1	4%	12%	-14%	-3%	-15	-4%
COc1ccc(OCCCC(=O)N(C)CC(=O)Nc2c(C)cccc2C)cc1	4%	-11%	-6%	-1%	3	-3%
Cc1c(C(=O)Nc2ccc(S(=O)(=O)N(C)C3CCN(C)CC3)cc2)oc2ccccc12	-3%	21µM*	18µM*	u	-52*	-47%
CCC1CN(CCNC(=O)c2cccnc2OC)Cc2cc(OC)ccc2O1 (stereo unspecified)	x	4%[9.04 µM]	u	x	x	x
c1ccc(-c2nn3c(-c4ccccc4)nnc3o2)cc1	x	u	u	-34%	-51*	-57%
COc1ccc(N2CCN(C(=O)c3ccc(Br)cc3)CC2)c([N+](=O)[O-])c1	-6%	u	18µM*	0%	-18	2%
Cc1cc(N2CCN(C)CC2)nc2ccc(NC(=S)N3CCCCCC3)cc12	68%	-4%	-30%	11%	-5	-23%
Nc1nc(-c2cccs2)c(NC(=O)c2ccccc2)s1	-2%	16µM*	18µM*	u	-95*	-74%
C=CCc1c(C)nc(SC)nc1Nc1ccc(C(C)=O)cc1	-2%	16µM*	21µM*	1%	-23	-6%
COc1ccc(C=C(C(C)=O)C(=O)c2ccccc2)cc1	x	u	u	-9%	-94*	-23%
O=[N+]([O-])c1ccc(COc2ncnc3ccccc23)cc1	-2%	-2%	-3%	-4%	-3	0%
CC(=O)COc1ccc2c(C)c(-c3ccccc3)c(=O)oc2c1	2%	u	26µM*	-21%	-6	-26%
Cc1c(NC(=S)NC(C)(C)C)c(=O)n(-c2ccccc2)n1C	4%	-1%	-1%	-13%	0	2%
CN(CC(=O)Nc1ccccc1Cl)C(=O)COC(=O)C1CC1	3%	11%	8%	-3%	8	12%
Cc1cccc(CCNc2ncnc3onc(-c4ccc(Cl)cc4)c23)c1	x	u	18µM*	-4%	x	-8%
CC(=O)Nc1ccc2c(c1)CCc1ccccc1-2	3%	11%	-2%	0%	13	0%
COc1ccc(/C=N/NC(=S)Nc2ccccc2)cc1COc1ccc(F)cc1	1%	1%	-104%	-1%	4	3%
CCOc1ccc(NC(=O)Cn2cc(S(=O)(=O)NC)c(S(=O)(=O)NC)c2)cc1	x	-3%	-15%	0%	x	-17%
COc1ccc2nc(SCC(=O)Nc3ccc(S(=O)(=O)N4CCCC4)cc3)c(C#N)cc2c1	27%	9.2µM*	u	-29%	0	9%
COc1ccc(Nc2nc(=O)c3cc([N+](=O)[O-])ccc3s2)cc1	-2%	1%	26%	8%	28	4µM*
O=C(O)c1cc(C(F)(F)F)nc2c(C(F)(F)F)cccc12	18%	-17%	-15%	-15%	25	-4%
O=C(COc1cccc2cccnc12)N/N=C/c1ccccc1O	92%	15µM*	10µM*	-1%	91	-12%
SMILES	ASM inhibitor	DT40 TDP1 CPT	DT40 TDP1 no CPT	TGFb SMAD3 inh	IL1B secr inh	HepG2 tox
CC(=O)Cc1nsc(NC(=O)c2ccc(Br)o2)n1	-3%	u	1.6µM*	-2%	16	7%
COC(=O)c1c(-c2cccc3ccccc23)csc1NC(=O)Cc1ccc(OC)c(OC)c1	3%	26µM*	12µM*	-9%	u	7%
COc1ccc(C(=O)Nc2ccc(S(=O)(=O)N3CCOCC3)cc2)cc1	-3%	-3%	-21%	u	12	8%
O=C1C=C(c2ccc(F)c(Cl)c2)C[C@@H](c2ccc(F)cc2)C1	-5%	u	u	-22%	-27	-17%
C[C@@H]1C(NC(=O)c2ccccc2)CC2CC1C2(C)C (stereo partly specified)	-1%	u	u	0%	7	-24%
C(=N\Nc1nc(N2CCOCC2)nc(N2CCOCC2)n1)/c1cccnc1	-1%	0%	-11%	2%	18	3%
Cc1ccc(C)c(Nc2nn3c(=O)c4cc5c(cc4nc3s2)OCO5)c1	x	16µM*	18µM*	-5%	x	-33%
O=C(Cc1ccccc1)Nc1cccc(N2C(=O)C=CC2=O)c1	2%	5.2µM*	4.6µM*	u	-67*	-60%
CCOc1ccccc1NC(=O)c1cn(C2CCCC2)c(=O)c2c1c1ccccc1n2C	x	13µM*	9.2µM*	21%	x	4%
CCC(C(=O)Nc1ccc(C(C)=O)cc1)n1c(C)c2cnn(-c3ccccc3)c(=O)c2c1C (stereo unspecified)	x	23µM*	u	-24%	x	-22%
COc1ccc(/C=C2/Sc3ccc(C(=O)NCCN4CCCCCC4)cc3NC2=O)cc1	-1%	3.7µM*	3.3µM*	25µM*	-90*	13µM*
Cc1ccccc1N1CCN(CCCN2C(=O)CC(=C(c3ccccc3)c3ccccc3)C2=O)CC1	-1%	u	23µM*	u	-18	-17%
CN(Cc1ccccc1)CC(O)COc1ccc(CNCc2ccc(Cl)s2)cc1 (stereo unspecified)	2%	u	16µM*	13µM*	-80*	-59%
CCOc1ccc(C(=O)Nc2cccc(C)n2)cc1	3%	u	u	6%	-6	-51%
COc1ccc(C)cc1NC1(c2ccccc2)C(=O)c2ccccc2C1=O	x	9%	4%	-6%	x	1%
COCCNC(=O)C1CCN(C(=O)c2cc3sccc3n2Cc2ccc(Cl)cc2)CC1	x	5.2µM*	2.6µM*	-19%	x	-33%
CN1C(=O)CSc2ccc(NC(=O)Nc3ccccn3)cc21	3%	29µM*	u	u	-60*	-51%
